Laboratory results taken from PubChem BioAssay (NCATS).
Inconclusive results are not listed. Entries that show only a call come without a potency. The source made the active and inactive calls. Calls come from the whole dose curve; as a rule, active = well fitted curve in the direction sought with a large enough effect; inconclusive = small, poorly fitted or top-dose-only effect, or another doubt; inactive = no such curve, though single readings can be large; an effect the other way counts as inactive or inconclusive. Where a SMILES comes first, the peptide text is derived from it. Bridges are numbered along the chain shown (N, C = ends). [ ]: non-standard residue; d: D form. The star is where a group is joined. ξ: configuration not given here. d(aThr) = C[C@@H](O)[C@@H](N)C(=O)O; ξThr(3R) = C[C@@H](O)C(N)C(=O)O; X3 = CC[C@@H](C)CCCCC(=O)*; dDab = NCC[C@@H](N)C(=O)O

What was measured:
[1] = qHTS assay to identify small molecule inhibitors of chordoma cells - UCH-2 (AID 1259356); settings: UCH-2 chordoma viability, CellTiter-Glo ATP luminescence, 48 h; series mostly up to 46.1 µM; note: potency is the fitted concentration of half-maximal effect
[2] = P-glycoprotein substrates identified in KB-3-1 adenocarcinoma cell line, qHTS therapeutic library screen (AID 1346986); settings: KB-3-1 parental cells viability, CellTiter-Glo, 72 h; note: nearly all actives have a fitted effect of over 60% in size
Description: The ATP-binding cassette transporters P-glycoprotein (P-gp) is known to limit brain penetration of many chemotherapy drugs. […] We used the CellTiter-Glo viability assay to test library compounds against the parental KB-3-1 human cervical adenocarcinoma cell line and the colchicine-selected sub-line KB-8-5-11 that over-expresses P-gp. KB-8-5-11 cells were also tested in the presence of a P-gp inhibitor (tariquidar) to assess reversability of transporter-mediated resistance. Of the tested compounds, a total of 90 P-gp substrates were identified including 55 newly identified P-gp substrates. Substrates were confirmed using an orthogonal killing assay against HEK-293 cells transfected with P-gp. As exemplars, we confirmed that AT7159 (cyclin-dependent kinase inhibitor); AT9283, (Janus kinase 2/3 inhibitor); ispinesib (kinesin spindle protein inhibitor); gedatolisib (PKI-587, phosphoinositide 3-kinase/mammalian target of rampamycin inhibitor); GSK-690693 (AKT inhibitor); and KW-2478 (heat shock protein 90 inhibitor) were substrates , and direct ATPase stimulation was assessed. […]
All cell lines were plated into 1536-well plates at 500 cells/well in 5 uL media. […] CellTiter-Glo reagent (Promega) was dispensed into the wells, incubated for 5 min and luminescence was read on a ViewLux instrument (Perkin-Elmer). […]

[3] = P-glycoprotein substrates identified in KB-8-5-11 adenocarcinoma cell line, qHTS therapeutic library screen (AID 1346987); settings: KB-8-5-11 (P-gp overexpressing) viability, CellTiter-Glo, 72 h; series mostly up to 44.5 µM; note: nearly all actives have a fitted effect of over 65% in size; note: potency is the fitted concentration of half-maximal effect
Summary of the method: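 Human cervical adenocarcinoma KB-8-5-11 cells, selected in colchicine to over-express P-gp and assayed without it, were exposed for 72 h to titrated compounds. An ATP-based luminescent viability signal gave AC50.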

COc1ccc(C(=O)c2ccc(C)cc2)c(O)c1
Potency [1]: inactive

CC(C)(COP(=O)(O)OP(=O)(O)OC[C@H]1O[C@@H](n2cnc3c(N)ncnc32)[C@H](O)[C@@H]1OP(=O)(O)O)C(O)C(=O)NCCC(=O)NCCS (stereo partly specified)
Potency [1]: inactive

CN(C)c1ccc(C(=C2C=CC(=[N+](C)C)C=C2)c2c(O)c(S(=O)(=O)[O-])cc3cc(S(=O)(=O)O)ccc23)cc1
Potency [1]: 20.6 µM (active)

CN1C(C(=O)Nc2ccccn2)C(=O)c2sc(Cl)cc2S1(=O)=O (stereo unspecified)
Potency [1]: inactive

O=C(CCCN1CCC(C(=O)c2ccc(F)cc2)CC1)c1ccc(F)cc1
Potency [1]: inactive

C#C[C@]1(O)CC[C@H]2[C@@H]3CCC4=C(CCC(=O)C4)[C@H]3CC[C@@]21C
Potency [1]: inactive

O=P(O)(O)O
Potency [1]: inactive

CCN(CC)CCOCCOC(=O)C(CC)(CC)c1ccccc1
Potency [1]: inactive

CC(O)[C@H]1CC[C@H]2[C@@H]3CC[C@@H]4C[C@@H](O)CC[C@]4(C)[C@H]3CC[C@]12C (stereo partly specified)
Potency [1]: inactive

COc1ccc(C(=O)/C(Br)=C\C(=O)O)cc1
Potency [1]: inactive

Cc1cc(O)c2c(c1)O[C@@]1(C)CC[C@H]3C(C)(C)CCCC34CO[C@@H]2[C@H]41 (stereo partly specified)
Potency [1]: inactive

C=C1CC[C@H](O)CC1=C/C=C1\CCC[C@]2(C)[C@@H]([C@H](C)CCCC(C)(C)O)CC[C@@H]12
Potency [1]: inactive

N#Cc1ccc2c(c1)N(CCCN1CCC(O)CC1)c1ccccc1S2
Potency [1]: inactive

O=C(c1cc2ccccc2o1)N1CCN(Cc2ccccc2)CC1
Potency [1]: inactive

C=Cc1ccc(S(=O)(=O)O)cc1
Potency [1]: inactive

NC(=S)NS(=O)(=O)c1ccc(N)cc1
Potency [1]: inactive

O=C(O)c1cc(N=Nc2ccc(O)c(C(=O)O)c2)ccc1O
Potency [1]: inactive

Cc1cccc(C)c1Nc1ncccc1C(=O)O
Potency [1]: inactive

CCCc1nc(C(C)(C)O)c(C(=O)OCc2oc(=O)oc2C)n1Cc1ccc(-c2ccccc2-c2nn[nH]n2)cc1
Potency [1]: inactive

COc1ccc2c(c1)N(C[C@H](C)CN(C)C)c1ccccc1S2
Potency [1]: inactive

CCN(CC)C(=O)c1cccnc1
Potency [1]: inactive

CCCCC(CC)COS(=O)(=O)O (stereo unspecified)
Potency [1]: inactive

C[C@H]1O[C@@H](O[C@H]2[C@@H](O)C[C@H](O[C@H]3[C@@H](O)C[C@H](O[C@H]4CC[C@@]5(C)[C@H](CC[C@@H]6[C@@H]5C[C@@H](O)[C@]5(C)[C@@H](C7=CC(=O)OC7)CC[C@]65O)C4)O[C@@H]3C)O[C@@H]2C)C[C@H](O)[C@@H]1O
Potency [1]: 0.116 µM (active)

C=CC[C@@H]1/C=C(\C)C[C@H](C)C[C@H](OC)[C@H]2O[C@@](O)(C(=O)C(=O)N3CCCC[C@H]3C(=O)O[C@H](/C(C)=C/[C@@H]3CC[C@@H](O)[C@H](OC)C3)[C@H](C)[C@@H](O)CC1=O)[C@H](C)C[C@@H]2OC
Potency [1]: inactive

N=C(N)c1ccc(/C=C/c2ccc(C(=N)N)cc2O)cc1
Potency [1]: inactive

CS(=O)(=O)c1ccc([C@@H](O)[C@@H](COC(=O)CN)NC(=O)C(Cl)Cl)cc1
Potency [1]: inactive

O=[N+]([O-])c1c(Cl)cccc1-c1c[nH]cc1Cl
Potency [1]: inactive

Oc1cc(O)cc(O)c1
Potency [1]: inactive

CCN(CC)CCC(=O)N1c2ccccc2Sc2ccc(C(F)(F)F)cc21
Potency [1]: inactive

O=C(O)[C@@H]1C[C@H](CP(=O)(O)O)CCN1
Potency [1]: inactive

O=C1/C(=C\c2cccs2)CCC/C1=C\c1cccs1
Potency [1]: inactive

C=CCCCCCCCCC(=O)OC
Potency [1]: inactive

O=C(O)c1ccc(NC2OC[C@@H](O)[C@H](O)[C@H]2O)cc1 (stereo partly specified)
Potency [1]: inactive

CN(C)CCC=C1c2ccccc2C(C)(C)c2ccccc21
Potency [1]: inactive

CC(C)N1CCN(c2ccc(OC[C@H]3CO[C@](Cn4cncn4)(c4ccc(Cl)cc4Cl)O3)cc2)CC1
Potency [1]: inactive

CN(C)C=Nc1c(I)cc(I)c(CCC(=O)O)c1I
Potency [1]: inactive

N[C@@H](Cc1cc(I)c(Oc2ccc(O)c(I)c2)c(I)c1)C(=O)O
Potency [1]: inactive

CN[C@@H]1[C@H](O[C@H]2[C@H](O[C@H]3[C@H](O)[C@@H](O)[C@H](N=C(N)N)[C@@H](O)[C@@H]3N=C(N)N)O[C@@H](C)[C@]2(O)C=O)O[C@@H](CO)[C@H](O)[C@H]1O
outcome [2]: inactive

C[C@H](CCC(=O)O)[C@H]1CC[C@H]2[C@@H]3CC[C@@H]4C[C@H](O)CC[C@]4(C)[C@H]3C[C@H](O)[C@]12C
Potency [1]: inactive
Potency [3]: inactive

CS(=O)(=O)OCC(O)C(O)COS(C)(=O)=O (stereo unspecified)
Potency [1]: inactive
Potency [3]: inactive

C[C@@H]1O[C@@H](OC[C@H]2O[C@@H](Oc3c(-c4ccc(OCCO)c(OCCO)c4)oc4cc(OCCO)cc(O)c4c3=O)[C@H](O)[C@@H](O)[C@@H]2O)[C@H](O)[C@H](O)[C@H]1O
Potency [1]: inactive
Potency [3]: inactive

Cc1cc2nc3c(=O)[nH]c(=O)nc-3n(C[C@H](O)[C@H](O)[C@H](O)COP(=O)(O)OP(=O)(O)OC[C@H]3O[C@@H](n4cnc5c(N)ncnc54)[C@H](O)[C@@H]3O)c2cc1C
Potency [1]: inactive
Potency [3]: inactive

CC1C(=O)CC2C3(C)CCC2(C(C)C(=O)O)C(=O)C13 (stereo unspecified)
Potency [1]: inactive
Potency [3]: inactive

C=C1CC[C@H](O)CC1=C/C=C1\CCC[C@]2(C)[C@@H]([C@H](C)/C=C/[C@H](C)C(C)C)CC[C@@H]12
Potency [1]: inactive
Potency [3]: inactive

O=C(O)c1ccc(OCCn2ccnc2)cc1
Potency [1]: inactive
Potency [3]: inactive

O=C1NC(=O)[C@H]2[C@@H]1[C@@H]1C=C[C@H]2C1
Potency [1]: inactive
Potency [3]: inactive

Nc1nc2c(c(=O)[nH]1)N(C=O)C(CNc1ccc(C(=O)N[C@@H](CCC(=O)O)C(=O)O)cc1)CN2 (stereo partly specified)
Potency [1]: inactive
Potency [3]: inactive

FC(F)(F)C(F)(F)C(F)(F)C(F)(F)C(F)(F)F
Potency [1]: inactive
Potency [3]: inactive

CC[C@@H](C)CCCCC(=O)N[C@H](CCN)C(=O)N[C@@H](C(=O)N[C@H](CCN)C(=O)N[C@@H]1CCNC(=O)C([C@@H](C)O)NC(=O)[C@@H](CCN)NC(=O)[C@@H](CCN)NC(=O)[C@@H](CC(C)C)NC(=O)[C@@H](Cc2ccccc2)NC(=O)[C@@H](CCN)NC1=O)[C@@H](C)O (stereo partly drawn) (X3-[dDab][d(aThr)][dDab][dDab][dDab][dF][dL][dDab][dDab][ξThr(3R)]; lactam 4-C)
Potency [1]: inactive
Potency [3]: inactive

CCCCC(=O)O[C@H]1CC[C@H]2[C@@H]3CCc4cc(O)ccc4[C@H]3CC[C@]12C
Potency [1]: inactive
Potency [3]: 14.6 µM (active)

O=C(O)/C=C/c1ccccc1
Potency [1]: inactive
Potency [3]: inactive

CC(C)CCCC(C)NC(C)C (stereo unspecified)
Potency [1]: inactive
Potency [3]: inactive

FC(F)(F)COCC(F)(F)F
Potency [1]: inactive
Potency [3]: inactive

OC[C@H]1O[C@@H]2O[C@H]3[C@H](O)[C@@H](O)[C@@H](O[C@H]4[C@H](O)[C@@H](O)[C@@H](O[C@H]5[C@H](O)[C@@H](O)[C@@H](O[C@H]6[C@H](O)[C@@H](O)[C@@H](O[C@H]7[C@H](O)[C@@H](O)[C@@H](O[C@H]1[C@H](O)[C@H]2O)O[C@@H]7CO)O[C@@H]6CO)O[C@@H]5CO)O[C@@H]4CO)O[C@@H]3CO
Potency [1]: inactive
Potency [3]: inactive

COC1[C@@H](O[C@@H]2O[C@H](C)[C@@H](O[C@H]3C[C@@](C)(O)[C@H](OC(=O)CC(C)C)[C@H](C)O3)[C@H](N(C)C)[C@H]2O)[C@@H](CC=O)C[C@@H](C)[C@@H](O)/C=C/C=C/C[C@@H](C)OC(=O)C[C@H]1OC(C)=O (stereo partly specified)
Potency [1]: inactive
Potency [3]: inactive

CC/C=C\C/C=C\C/C=C\C/C=C\C/C=C\C/C=C\CCC(=O)O
Potency [1]: inactive
Potency [3]: inactive

CN1CCC(OC(=O)C(Oc2ccc(Cl)cc2)Oc2ccc(Cl)cc2)CC1
Potency [1]: inactive
Potency [3]: inactive

CN1C(=O)C[C@@H](C(=O)N[C@@H](Cc2cnc[nH]2)C(=O)N2CCC[C@H]2C(N)=O)NC1=O
Potency [1]: inactive
Potency [3]: inactive

CC1CCCCN1CCCOC(=O)c1ccccc1 (stereo unspecified)
Potency [1]: inactive
Potency [3]: inactive

CC1=CC(=O)NS(=O)(=O)O1
Potency [1]: inactive
Potency [3]: inactive

OCCCNc1ccccc1
Potency [1]: inactive
Potency [3]: inactive

O=C(O)COc1ccc(CCNS(=O)(=O)c2ccccc2)s1
Potency [1]: inactive
Potency [3]: inactive

C=C1c2c(Cl)ccc(O)c2C(O)=C2C(=O)[C@]3(O)C(O)=C(C(N)=O)C(=O)[C@@H](N(C)C)[C@@H]3[C@@H](O)[C@H]12
Potency [1]: inactive
Potency [3]: inactive

Cn1nnnc1SCC1=C(C(=O)O)N2C(=O)[C@@H](NC(=O)[C@H](O)c3ccccc3)[C@H]2SC1
Potency [1]: inactive
Potency [3]: inactive

CCC(=O)c1ccc2c(c1)N(CCCN1CCN(CCO)CC1)c1ccccc1S2
Potency [1]: inactive
Potency [3]: inactive

CC(C)C[C@H](NC(=O)[C@@H](COC(C)(C)C)NC(=O)[C@H](Cc1ccc(O)cc1)NC(=O)[C@H](CO)NC(=O)[C@H](Cc1c[nH]c2ccccc12)NC(=O)[C@H](Cc1cnc[nH]1)NC(=O)[C@@H]1CCC(=O)N1)C(=O)N[C@@H](CCCN=C(N)N)C(=O)N1CCC[C@H]1C(=O)NNC(N)=O
Potency [1]: inactive
Potency [3]: inactive

CC1=C(/C=C/C(C)=C/C=C/C(C)=C/C(=O)Oc2c(C)c(C)c3c(c2C)CC[C@@](C)(CCC[C@H](C)CCC[C@H](C)CCCC(C)C)O3)C(C)(C)CCC1
Potency [1]: inactive
Potency [3]: inactive

COc1cc(NCCCC(C)N)c2ncccc2c1 (stereo unspecified)
Potency [1]: 9.2 µM (active)
Potency [3]: inactive

CC(O)[C@@H]1NC(=O)[C@H](Cc2ccccc2)NC(=O)[C@H](C(C)O)NC(=O)[C@H](CCCCN)NC(=O)[C@H](Cc2c[nH]c3ccccc23)NC(=O)[C@H](Cc2ccccc2)NC(=O)[C@H](Cc2ccccc2)NC(=O)[C@H](CC(N)=O)NC(=O)[C@H](CCCCN)NC(=O)[C@@H](NC(=O)CNC(=O)[C@H](C)N)CSSC[C@@H](C(=O)O)NC(=O)[C@H](CO)NC1=O (stereo partly specified)
Potency [1]: inactive
Potency [3]: inactive

Cc1c(Cl)cccc1Nc1ncccc1C(=O)O
Potency [1]: inactive
Potency [3]: inactive

CCC(C(=O)NC(N)=O)c1ccccc1 (stereo unspecified)
Potency [1]: inactive
Potency [3]: inactive

COc1ccc(-c2noc(CC(=O)O)c2-c2ccc(OC)cc2)cc1
Potency [1]: inactive
Potency [3]: inactive
